According to paper PMC4336329 (PLoS ONE, 2015):
About 14,000 (4.5%) of roughly 310,000 compounds showed an effect of 50% or more. The effect is printed as a negative number. The entries come from a sample that favours strong results as a whole.

Target: human ether-à-go-go-related gene (hERG) potassium channel (human, UniProt Q12809)
Test: primary screen, population patch clamp on CHO cells stably expressing hERG; higher = less effect of the substance
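Also: peak tail current of the secondary pulse compared with the same well before compound.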

Sequence of human ether-à-go-go-related gene (hERG) potassium channel (Q12809 whole entry, looked up): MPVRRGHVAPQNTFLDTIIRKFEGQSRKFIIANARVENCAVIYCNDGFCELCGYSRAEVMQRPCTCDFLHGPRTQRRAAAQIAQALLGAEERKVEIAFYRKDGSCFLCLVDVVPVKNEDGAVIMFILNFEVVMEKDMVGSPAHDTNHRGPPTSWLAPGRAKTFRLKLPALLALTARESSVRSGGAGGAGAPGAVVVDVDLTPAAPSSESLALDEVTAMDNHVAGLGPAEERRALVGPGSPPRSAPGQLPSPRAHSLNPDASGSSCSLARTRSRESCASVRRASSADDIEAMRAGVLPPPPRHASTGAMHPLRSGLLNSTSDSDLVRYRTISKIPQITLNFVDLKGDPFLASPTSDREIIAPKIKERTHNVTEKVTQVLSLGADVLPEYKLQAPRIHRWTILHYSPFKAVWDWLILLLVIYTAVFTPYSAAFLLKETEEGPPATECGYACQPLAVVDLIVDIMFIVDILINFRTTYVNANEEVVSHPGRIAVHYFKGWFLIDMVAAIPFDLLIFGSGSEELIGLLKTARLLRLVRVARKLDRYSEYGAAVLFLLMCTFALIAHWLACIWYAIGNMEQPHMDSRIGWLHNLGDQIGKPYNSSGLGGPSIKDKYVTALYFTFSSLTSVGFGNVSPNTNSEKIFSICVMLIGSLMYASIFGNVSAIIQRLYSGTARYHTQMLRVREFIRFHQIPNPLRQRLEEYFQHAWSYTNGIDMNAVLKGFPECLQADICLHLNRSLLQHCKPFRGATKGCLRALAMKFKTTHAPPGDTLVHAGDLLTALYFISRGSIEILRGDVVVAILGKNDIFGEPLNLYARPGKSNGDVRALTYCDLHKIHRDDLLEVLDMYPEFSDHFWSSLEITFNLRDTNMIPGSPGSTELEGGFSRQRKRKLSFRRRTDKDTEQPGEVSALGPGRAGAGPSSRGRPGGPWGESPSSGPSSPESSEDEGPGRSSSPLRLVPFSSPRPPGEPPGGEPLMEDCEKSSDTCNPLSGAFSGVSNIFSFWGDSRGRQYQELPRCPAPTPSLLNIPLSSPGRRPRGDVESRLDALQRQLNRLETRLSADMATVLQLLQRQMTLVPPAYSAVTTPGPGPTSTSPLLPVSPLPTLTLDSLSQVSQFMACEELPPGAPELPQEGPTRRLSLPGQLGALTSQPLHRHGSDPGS

SMILES | hERG current change (%, negative = inhibition) at 10uM
COC(=O)c1ccc(CSc2nnc(NC(=O)C3CCCO3)s2)cc1 (stereo not drawn) | -23.5%
COc1ccccc1N(C)S(=O)(=O)c1ccc(C(=O)OCC(=O)NCCC2=CCCCC2)cc1 | -4.24%
CCn1c(CCNC(=O)c2ccc(OC)cc2)nnc1SCc1ccc(Cl)cc1Cl | -65.6%
CCOC(=O)CC(NC(=O)c1cc2cc(Cl)cc(Cl)c2oc1=O)c1cccc([N+](=O)[O-])c1 (stereo not drawn) | -66.8%
O=C(O)c1ccccc1OC(C(=O)Nc1cc(Cl)cc(Cl)c1)c1ccccc1 (stereo not drawn) | 13.5%
Cc1ccc(S(=O)(=O)NC2CC3CCC2C3)cc1 (stereo not drawn) | -1.07%
Clc1ccc(OCCCn2cncn2)cc1Cl | -12.2%
COC(=O)CSc1nnc(-c2ccc(NS(=O)(=O)c3ccccc3)cc2)o1 | 9.9%
COc1cccc(CNCc2ccc3c(c2)OCO3)c1.O=C(O)C(=O)O | 13.7%
Cc1ccc(S(=O)(=O)CC(=O)Nc2nc(-c3ccccc3)cs2)cc1 | -38%
CS(=O)(=O)N(CC(=O)N1CCOCC1)Cc1ccc(Cl)cc1 | 4.67%
CC(C)(c1ccccc1)c1ccc(OCC(O)CNC2CCN(Cc3ccccc3)CC2)cc1.O=C(O)C(=O)O (stereo not drawn) | -72.8%
CCOC(=O)CC(=O)CSc1nc(-c2cccnc2)ccc1C#N | 17.5%
O=C(CN1CCN(S(=O)(=O)c2ccccc2)CC1)Nc1ccc2c(c1)OCO2 | -44.1%
CSc1ccccc1OCc1cc(C(=O)N2CCCC(C)C2)no1 (stereo not drawn) | -0.622%
CCc1c(C)nc2ncnn2c1Nc1ccc(C)c(C)c1 | -17.6%
Cc1ccccc1CN1CCN(C(=O)c2ccco2)CC1.O=C(O)C(=O)O | 7.41%
Cc1ccc2[nH]c3c(NCCCN4CCCC4=O)ncnc3c2c1 | -13.7%
CCn1cc(CCC(=O)NCc2cccc(OC)c2OC)c2ccccc21 | 8.51%
CSCCC(NC(=O)C12CC3CC(CC(C3)C1)C2)C(=O)OCC(=O)c1ccccc1 (stereo not drawn) | 12.7%
Cc1ccc(NC(=O)Nc2cc(Cl)ccc2C2COC(=O)C2=N)cc1 (stereo not drawn) | 27.9%

SMILES | hERG current change (%, negative = inhibition) at 10uM
COC(=O)CCC(=O)OC1(C)C(=O)C=C2C=C(C3CC3)N(CCCCO)C=C2C1=O (stereo not drawn) | 4.26%
Cc1cccc(NC(=O)c2cc3c(=O)n4ccccc4nc3n(CC(C)C)c2=N)c1 | -78%
O=C(C1CC1)N(Cc1ccco1)c1nc(-c2ccccc2)cs1 | -8.62%
COc1ccc(OCC(=O)Nc2ccc3c(c2)nc(CCN2CCOCC2)n3C)cc1 | -41%
COc1ccc(C(=O)Nc2ccc3nc(N4CCCCC4)cc(C)c3c2)cc1OC | -56.8%
CCn1c(CCNC(=O)c2ccc(OC)cc2)nnc1SCc1ccc(Cl)c(Cl)c1 | -61.8%
O=C(NC1CCCCCC1)C1CCN(S(=O)(=O)c2c(Cl)cccc2Cl)CC1 | 11.6%
COc1cc(C(c2nnnn2C(C)(C)C)N2CCN(c3nc4ccccc4s3)CC2)ccc1O (stereo not drawn) | -28.1%
CCC(C)n1c(SCC(=O)Nc2ccccc2C(F)(F)F)nc2ccsc2c1=O (stereo not drawn) | -14%
COc1ccc(-c2c(C)oc3c(CN4CCCCC4C)c(O)ccc3c2=O)cc1 (stereo not drawn) | -16.6%
COCCn1c(SCC(=O)Nc2ccc(OC)cc2)nnc1-c1ccoc1C | -3.58%
CC[n+]1c(/C=C2\C=C(C)CC(C)C2)sc2ccccc21.[I-] (stereo not drawn) | 6.92%
CC(C)CCNC(=O)CN(Cc1ccc2c(c1)OCO2)C(=O)CCC(=O)Nc1ccccn1 | -70.7%
CCS(=O)(=O)Nc1ccc(-c2cc(-c3ccccc3)c3cc(C)ccc3n2)cc1 | 0.812%
O=C(N/C(=C/c1ccc(Cl)cc1)c1nc2ccccc2[nH]1)c1ccco1 | 9.34%
CCSc1nnc(NC(=O)c2cccnc2Cl)s1 | 16.3%
CCOc1ccc(N2C(=O)CC(NCCc3ccc(S(N)(=O)=O)cc3)C2=O)cc1 (stereo not drawn) | -22%
COCCNC(=O)c1sc2nc(-c3ccccc3)cn2c1C | -11.5%
Cc1ccc(CN2CCN(Cc3ccon3)CC2CCO)cc1 (stereo not drawn) | -11.1%
Cc1c(OC(C(=O)O)c2ccccc2)ccc2c1oc(=O)c1ccccc12 (stereo not drawn) | 17.3%
O=C(OCc1nnc(-c2ccccc2)o1)c1cc2ccccc2cc1O | 8.95%

SMILES | hERG current change (%, negative = inhibition) at 10uM
CN(C(=O)CSc1nc2ccc([N+](=O)[O-])cc2s1)C1CCS(=O)(=O)C1 (stereo not drawn) | -55.9%
Nn1c(SCC(=O)NC2CCS(=O)(=O)C2)nnc1-c1cccs1 (stereo not drawn) | 16.7%
Cc1ccccc1OCc1nc2ccccc2c(=O)n1/N=C/c1cn[nH]c1-c1ccc(Br)cc1 | 15.8%
Cn1nc(-c2ccccc2F)c2cc(C(=O)Nc3ccc4c(c3)OCCO4)sc21 | 14.8%
COc1cccc2c1C(CO)N1C(C#N)C3CC(C(=O)O)C(C1C2)N3C (stereo not drawn) | 12.3%
CCn1c(C2CCN(Cc3ccccc3)CC2)n[nH]c1=S | -17.3%
COc1ccc(-n2c(CN3CCN(c4ccccc4)CC3)nc3ccc([N+](=O)[O-])cc3c2=O)c(OC)c1 | -10.8%
CCn1c(SCC(=O)Nc2cccc(S(=O)(=O)N(C)c3ccccc3)c2)nnc1C1CC1 | -44.1%
CC1CCCN(C(=O)C2CCN(Cc3ccc4c(c3)OCO4)CC2)C1.O=C(O)C(=O)O (stereo not drawn) | -0.604%
COc1cccc(=O)c2c(C)n(-c3ccc(C(=O)O)cc3)c(C)c12 | 6.33%
CC(C)C(=O)N1CCN(c2ccccc2NC(=O)c2cccc(Cl)c2)CC1 | -69.6%
O=C(CN1CCCN(S(=O)(=O)c2ccc(F)cc2)CC1)Nc1c(Cl)cccc1Cl | -27.1%
CCCNC(=O)c1ccc(CN2CCOCC2)cc1 | 8.4%
Cc1cc(=O)oc2cc(OCC(=O)N3C[C@H]4C[C@@H](C3)c3cccc(=O)n3C4)ccc12 | 1.52%
CO/N=C/c1ccc(N2CCN(C(=O)c3ccc(F)cc3)CC2)c([N+](=O)[O-])c1 | -78.3%
COc1ccccc1N1CCN(C(c2ccc(C)cc2)c2nnnn2C(C)C)CC1 (stereo not drawn) | -5.61%
COc1ccc(CNC(=O)C[C@H]2C(=O)N(C3CCCCC3)C[C@@H]2Cc2ccccc2)cc1 | -5.71%
O=C(NCCN1CCN(c2ccccc2)CC1)Nc1cccc(Br)c1 | -58.1%
Cc1ccc(SCCOCCN2CC(C)OC(C)C2)cc1.Cl (stereo not drawn) | -12.4%
CSCC[C@H](NC(=O)Nc1ccc(S(N)(=O)=O)cc1)C(=O)O | 9.48%
O=C(CN1CCN(c2ccc(C(F)(F)F)cn2)CC1)NCc1ccc2c(c1)OCO2 | -65.3%

SMILES | hERG current change (%, negative = inhibition) at 10uM
Cc1ccc(Cl)c(OCC(=O)Nc2ccccc2N2CCCCC2)c1 | 5.15%
O=C(Nc1cc(C(F)(F)F)ccc1N1CCOCC1)c1ccccc1F | -4.2%
O=C(NCC1CCCO1)c1cc2cc(F)ccc2[nH]1 (stereo not drawn) | 9.11%
COCCn1cnnc1SCC(=O)Nc1cccc(S(=O)(=O)N2CCCCC2)c1 | -17.8%
CCC(=O)c1ccc(OCC(O)CN2CCN(c3ccccn3)CC2)cc1 (stereo not drawn) | -34%
CCOc1ccc(C(=O)NCCCCNC(=O)c2ccc(OCC)cc2)cc1 | 21.8%
CCOC(=O)C1CCCN(c2nc3c(C)cccn3c(=O)c2/C=C(\C#N)C(=O)NCc2ccco2)C1 (stereo not drawn) | -49.7%
CCc1ccc(OCC(=O)NCCN(C)C)c(Br)c1 | -58.4%
Cc1ccccc1S(=O)(=O)Cc1ccc(C(=O)N(C)C2CCCCC2)o1 | -12.5%
CCCCn1c(N)c(N(C)C(=O)c2ccc(-n3cccn3)cc2)c(=O)[nH]c1=O | 0.138%
COCCn1c(SCC(=O)N2CCCCC2)nc2c(c1=O)SC(C)C2 (stereo not drawn) | 9.29%
Cc1ccc2cc(C#N)c(NCCNC(=S)NCCCN(C)C)nc2c1C | -0.554%
CCOS(=O)(=O)[O-].CC[n+]1c(/C=C/Nc2ccccc2)oc2ccc(OC)cc21 | -77.2%
O=C(C1=C[C@H](c2coc3ccccc3c2=O)C[C@H](OCCCCO)O1)N1CCOCC1 | -16%
CN(C(=O)CO/N=C/c1ccc(OC(F)F)cc1)C1CCS(=O)(=O)C1 (stereo not drawn) | -59.2%
Cc1cc(NC(=O)c2cccs2)ncc1NC(=O)C(C)(C)C | 9.59%
Cc1ccc2nc(N(CCCN(C)C)C(=O)COc3ccc(Cl)cc3)sc2c1.Cl | -8.71%
CO/N=C/c1ccc(N2CCOCC2)c([N+](=O)[O-])c1 | 0.313%
